Data reported in article PMC4102417.

Tested on: murine 3T3 fibroblasts
Experiment: primary screen, percent viability or growth; higher = less effect of the substance
Protocol: Similarly, for measuring the cytotoxicity concentration (CC50) for 3T3 fibroblast cells, cultures were incubated with drugs for 72 hours and developed using Alamar Blue (Alamar Biosciences Inc, Sacramento, CA) as previously described.

SMILES | Mammalian (3T3) cell % growth at 10 uM
CC1=C(O)C(=O)C=C2C1=CC=C1[C@@]2(C)CC[C@@]2(C)[C@@H]3C[C@](C)(C(=O)O)CC[C@]3(C)CC[C@]12C | 1%
COc1ccc(C[C@H]2NC[C@H](O)[C@H]2OC(C)=O)cc1 | 10.3%
CC(C)c1ccc2c(c1O)CC[C@H]1C3=C(CC[C@]21C)C(=O)OC3 | 83.1%
CC[C@@]1(O)C(=O)OCc2c1cc1n(c2=O)Cc2cc3ccccc3nc2-1 | 94.3%
C[C@@H]1CC[C@H]2[C@@H](C)C(=O)O[C@@H]3O[C@@]4(C)CC[C@@H]1[C@]32OO4 | 77.6%
Cc1c(O)c(O)cc2c1CC=C1[C@@]2(C)CC[C@@]2(C)[C@@H]3C[C@](C)(C(=O)O)CC[C@]3(C)CC[C@]12C | 0.1%
O=C1C=C2C=C[C@@H]3C[C@@]2(O1)[C@H]1CCCCN31 | 75%
